Inhibition data for 65 molecules are collected here from PubChem BioAssay AID778 (Sanford-Burnham Center for Chemical Genomics, 2007).

Structures are written as SMILES. About 20,000 (21%) of roughly 96,000 compounds were called active. A selection follows. Unmarked numbers belong to inactive results.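 Rule for the calls: active = CYP2C19 inhibition above a set limit at 5 µM in the primary screen (cut at about 50% in these data); inactive = the rest.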

In this test the target is Cytochrome P450 2C19 (Homo sapiens) (UniProt P33261). The experiment in a line: blockers of cytochrome P450 2C19 activity – biochemical, luminescence, ADME assay, primary screen (AID 778).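 Note: plate controls were negative control wells for no effect and 2.5 mM tranylcypromine positive control for full effect.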 Conditions: CYP2C19 Supersomes, luciferin-H EGE luminescence, 30 min; at 5 µM; hits give high values.
Cytochrome P450 2C19 (Homo sapiens), sequence (P33261 whole entry, looked up): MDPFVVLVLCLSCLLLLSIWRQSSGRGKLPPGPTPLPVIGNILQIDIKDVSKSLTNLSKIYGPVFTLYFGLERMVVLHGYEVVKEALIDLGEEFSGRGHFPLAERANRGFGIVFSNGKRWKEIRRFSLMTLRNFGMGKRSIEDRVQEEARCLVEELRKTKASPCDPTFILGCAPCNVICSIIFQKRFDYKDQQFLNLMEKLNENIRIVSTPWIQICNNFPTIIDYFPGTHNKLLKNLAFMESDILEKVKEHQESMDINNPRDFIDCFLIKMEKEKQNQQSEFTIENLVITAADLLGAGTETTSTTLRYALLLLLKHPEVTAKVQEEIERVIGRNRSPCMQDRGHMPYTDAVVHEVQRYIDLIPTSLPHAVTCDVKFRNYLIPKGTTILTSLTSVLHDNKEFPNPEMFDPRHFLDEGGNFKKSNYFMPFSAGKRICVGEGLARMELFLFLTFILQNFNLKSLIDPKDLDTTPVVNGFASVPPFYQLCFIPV
With `Cc1c(Nc2cc(N3CCCC(C)C3)c3nonc3c2[N+](=O)[O-])c(=O)n(-c2ccccc2)n1C` (stereo not given), the inhibition was 19.5%. With `CC(C)CCNC(=O)C1CCCN(S(=O)(=O)c2ccc(F)cc2)C1` (stereo not given), the inhibition was 7.6%. As to `Cc1cccc(N2CCN(C(=O)c3cnn4c(C(F)F)cc(-c5ccccc5)nc34)CC2)c1C`, the inhibition is 51% (active).

Take `COc1ccc(CN2CCCCC2C)cc1OC` (stereo not given): the inhibition was 3%. The value for `CCCS(=O)(=O)Nc1c(C(=O)O)[nH]c2ccccc12` was 11.8%. The value for `Cc1cccc(NC(=S)Nc2ccc(Br)cc2)c1` was 66.8% (active); that for `Cc1nc(CNS(=O)(=O)c2ccc(Oc3ccccc3)cc2)cs1` was 73.1% (active); that for `CCC(=O)Nc1ccccc1C(=O)N1CCN(Cc2ccccc2)CC1` was 65% (active). Turning to `CCOC(=O)N1CCN(Cc2oc(CO)cc(=O)c2O)CC1`, the inhibition was 5.4%.

As for `COc1ccc(O)c(C(=O)c2cnc3onc(C(C)C)c3c2)c1`, the inhibition was 100% (active).

As to `Cc1ccc(NC(=O)NCC(c2cccnc2)N2CCOCC2)cc1` (stereo not given), the inhibition was -7.8%.

On to `CC1(C)NC(=O)N(CCOc2cccc(Oc3ccccc3)c2)C1=O`, for which the inhibition was 42.5%. With `CCc1ccc(/C=N/NC(=O)c2ccc(OC3CCCC3)cc2)s1`, the inhibition is 25.8%.

Regarding `CCOC(=O)n1c(SCC(=O)N(CC)CC)nc2ccccc21`, the inhibition was 2.8%. Consider `CCc1ccc2oc(-c3ccc(N)cc3)nc2c1`, for which the inhibition was -5.5%.

As to `CCOC(=O)c1cn(CC(=O)Nc2ccc(C(C)C)cc2)nn1`, the inhibition was 62% (active). On to `COc1ccc(Cc2nnc(NS(=O)(=O)Cc3ccccc3)s2)cc1`, for which the inhibition is 9%. With `C=CCc1cccc2cc(C(=O)N3CCN(C(=O)OCC)CC3)c(=O)oc12`, the inhibition is -8%. On to `CCOc1ccccc1NC(=O)Nc1cc(OC)ccc1OC`, for which the inhibition is 1.1%. The value for `CCOc1ccccc1NC(=O)CCc1ccc(C)o1` was 90.7% (active); that for `Cc1cc(C)c2nc(NC(=O)C3CCCO3)sc2c1` (stereo not given) was 14.4%. As for `Cc1cc2cc3c(cc2nc1SCC(=O)Nc1c(C)cccc1C)CCC3`, the inhibition is 15.7%. Take `O=C(c1ccc(Cl)c(Cl)c1)N1CCCC1`: the inhibition was 15.1%.

`CCCCn1nc(C(=O)N2CCc3ccccc32)c2ccccc2c1=O`: the inhibition is 69.6% (active).

Turning to `COc1ccccc1C(=O)Oc1ccc(N2C(=O)CCC2=O)cc1`, the inhibition is -7.5%. Take `COC(=O)CNC(c1ccccc1Cl)c1cc(Br)ccc1NC(=O)CCN1CCOCC1` (stereo not given): the inhibition was -3.3%. For `CC(=O)CCS(=O)(=O)c1ccc(C)c(C)c1` the value was 35.1%. `CCN(CC)c1ccc2cc(C(=O)O)c(=O)oc2c1`: the inhibition was -13.2%.

Take `CCOC(=O)C1=C(C)N=c2s/c(=C\C(=O)OC)c(=O)n2C1c1ccc(OC)cc1` (stereo not given): the inhibition was 67.5% (active).

`Cc1cc(C)nc(SCc2nnc(SCC(=O)OC3CCCCC3)o2)n1`: the inhibition was 32.2%. Regarding `COc1ccc(Nc2nc(=O)[nH]nc2C)cc1`, the inhibition is 5%. For the molecule `COc1ccc2oc(C)c(NC(C)=O)c2c1`, the inhibition was 13.5%. The value for `CN1CCN(CCCNC(=O)c2cc3c(=O)oc4ccccc4c3s2)CC1` was -1.6%; that for `CCN1C(=O)/C(=C\N2CCN(c3ccccc3)CC2)SC1=S` was 17.4%. As for `Cc1ccn2cc(C(=O)NC3CCN(Cc4ccccc4)CC3)nc2c1`, the inhibition was 11.4%. For the molecule `Cc1nc(NC(=O)CCC(=O)O)sc1C(=O)N(C)C`, the inhibition is -12.7%.

Consider `CCN(c1ccccc1)S(=O)(=O)c1ccc(C(=O)Nc2nccs2)cc1`, for which the inhibition was -4.3%. On to `COc1ccccc1Nc1ncnc2c1oc1ccccc12`, for which the inhibition is 30.1%. With `Cc1ccsc1/C=C1\SC(N2CCOCC2)=NC1=O`, the inhibition was 29%. On to `CCn1c2ccccc2c2cc(NC(=S)N3CCOCC3)ccc21`, for which the inhibition was 11.1%. As for `Cc1cnc(NC(=O)CSc2nnc(C)s2)s1`, the inhibition was 19.7%. Regarding `O=S(=O)(Cc1cc(Sc2ccccc2)nc(-c2ccccc2)n1)c1ccccc1`, the inhibition was 50.5% (active). Turning to `c1ccc(-c2oc3ncnc(N4CCOCC4)c3c2-c2ccccc2)cc1`, the inhibition is 9.2%.

In the case of `CC(=O)c1cccc(NC(=O)N2CCCC2C(=O)NCCc2ccccc2)c1` (stereo not given), the inhibition is 30.9%. Regarding `COc1ccc(C(=O)NC(=S)Nc2ccccc2N2CCN(S(C)(=O)=O)CC2)cc1OC`, the inhibition was 75.2% (active). As for `CCN(CC)S(=O)(=O)c1ccc2nc(COC(=O)c3n[nH]c4ccccc34)[nH]c2c1`, the inhibition is 9.5%.

Consider `Cc1nc(C)c(-c2csc(NCCc3ccccc3)n2)s1`, for which the inhibition is 39.4%. Turning to `CCc1ccc(-c2cc(C(=O)NCc3ccco3)c3ccccc3n2)s1`, the inhibition was 11.6%. The value for `COc1ccccc1N1CC(C(=O)Nc2ccc(S(=O)(=O)N3CCOCC3)cc2)CC1=O` (stereo not given) was -1.1%; that for `COc1ccc(S(=O)(=O)N2CCOCC2)cc1C(=O)Nc1nc2ccccc2s1` was 0.4%. In the case of `CCOc1cc(CN2CCN(C(=O)CC(C)C)CC2)ccc1OC`, the inhibition was -10.6%.

Turning to `CCCCCN1CC(O)=C(c2ccccc2)C1=N`, the inhibition was -0.3%. Regarding `CCOc1ccc(C(=O)NC2CCN(S(=O)(=O)CC)CC2)cc1`, the inhibition was 9.1%.

As for `CC(C)c1ccc(NC(=O)CCN2C(=O)c3ccc([N+](=O)[O-])cc3C2=O)cc1`, the inhibition is 8.5%. Consider `COc1ccc(C2CC(c3ccccc3)Nc3ncnn32)cc1` (stereo not given), for which the inhibition was 32.3%. As to `CC(=O)N1CCN(C(=O)c2cccc(S(=O)(=O)Nc3ccc(C)cc3)c2)CC1`, the inhibition was 11.6%. As for `COc1ccc(-c2nnc(SC(=O)N3c4ccccc4Sc4ccccc43)o2)cc1`, the inhibition is 11.9%. The value for `CCC(=O)NC(Nc1nc2ccc(C)cc2s1)(C(=O)OC)C(F)(F)F` (stereo not given) was 85.5% (active); that for `CC(=O)c1ccc2c(c1)c1ccccc1n2CC(C)C` was 16.4%; that for `CCOC(=O)CSc1nc2sc3c(c2c(=O)[nH]1)CC(C)(C)OC3` was 67.6% (active). With `CC(C)CCSc1ncnc2c1oc1nc3c(cc12)COC(C)(C)C3`, the inhibition is -1.7%. As to `COc1ccc(-c2n[nH]c(C)c2-c2ccc(OC)c(OC)c2)c(O)c1`, the inhibition was 98.5% (active). `O=C(NC(=O)c1ccccc1)NC(=O)c1ccccc1`: the inhibition is 21.7%. For `c1ccc(CCC2=NCCn3cccc32)cc1` the value was 10.1%. With `N#CC1=C(N)Oc2cc(O)ccc2C1C1CCCCC1` (stereo not given), the inhibition was 35.8%.

The inhibition is the drop in the measured response relative to a control, in per cent.
